Laboratory results reported in the supplement of paper PMC9135407.
Structures can show the parent of a compound that is named as a salt.

The compounds below were run on primary human hepatic stellate cells (donor 1) (assay: ACTA2 mRNA fold change vs DMSO (normalised to PSMB2); higher = more ACTA2 expression). Conditions: 48 h.
Description: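 Secondary qRT-PCR screen in primary human HSCs (donor 1), 384-well plates, with compounds dispensed in quadruplicate and incubated for 48 h. Cells-to-CT lysates were used for multiplexed TaqMan qPCR of ACTA2 or COL1A1 with PSMB2 as reference. Fold changes versus DMSO come from a linear model (Ct_gene ~ Ct_PSMB2 + plate + chemical). A hit is defined as COL1A1 and ACTA2 FC <0.5 (FDR <0.05) with PSMB2 between 0.2 and 2.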
For CCCCCCCCc1ccc(CCC(N)(CO)CO)cc1 [Fingolimod (FTY720) HCl] (11.1 µM), the “ACTA2 mRNA fold change” value was 0.301. CNc1nccc(-c2cccnc2Oc2cc(C(=O)Nc3cccc(C(F)(F)F)c3)ccc2C)n1 (33.3333 µM) was tested, and the “ACTA2 mRNA fold change” value was 0.569. In the case of C[C@@H](Oc1cc(-c2cnn(C3CCNCC3)c2)cnc1N)c1c(Cl)ccc(F)c1Cl (11.1 µM), the “ACTA2 mRNA fold change” value is reported as 0.15. For CN1CCN(Cc2ccc(-c3cnc4[nH]cc(-c5ccc6[nH]ccc6c5)c4c3)cc2)CC1 (6.66667 µM), the “ACTA2 mRNA fold change” value was 0.042. CC#CCOC(=O)c1c(C)nc2sc3c(c2c1N)CCC(O)C3 (stereo not given) (33.3333 µM) was tested, and the “ACTA2 mRNA fold change” value was 0.806. With CCN(CC)CCCCNc1ncc2cc(-c3c(Cl)cccc3Cl)c(NC(=O)NC(C)(C)C)nc2n1 (33.3333 µM) the “ACTA2 mRNA fold change” value was 0.196. For CNC(=O)[C@@H](Cc1ccccc1)N(C)C(=O)[C@@H](Cc1ccc2ccccc2c1)N(C)C(=O)/C=C/CC(C)(C)N [Tabimorelin] (33.3333 µM), the “ACTA2 mRNA fold change” value was 0.46. For O=C(Nc1ncc(SCCN2CCCC2)s1)[C@]1(c2ccc(S(=O)(=O)C3CC3)cc2)C[C@H]1C1CCCCC1 (11.1 µM), the “ACTA2 mRNA fold change” value was 0.00928. CCCCc1oc2ccccc2c1C(=O)c1cc(I)c(OCCN(CC)CC)c(I)c1 (33.3333 µM) was tested, and the “ACTA2 mRNA fold change” value was 0.0284. NS(=O)(=O)C#Cc1ccccc1 [Pifithrin->m] (33.3333 µM) was tested, and the “ACTA2 mRNA fold change” value was 0.0598. With Cc1cc(C(=O)Nc2cc(Nc3ccc4c(/C=C/c5ccccn5)n[nH]c4c3)ccc2F)n(C)n1 (33.3333 µM) the “ACTA2 mRNA fold change” value was 0.469. With c1ccc2c(NCCCCCCCNc3c4c(nc5ccccc35)CCCC4)c3c(nc2c1)CCCC3 [bis(7)-Tacrine] (3.33333 µM) the “ACTA2 mRNA fold change” value was 0.0296. In the case of CS(=O)(=O)CCNCc1ccc(-c2ccc3ncnc(Nc4ccc(OCc5cccc(F)c5)c(Cl)c4)c3c2)o1 (6.66667 µM), the “ACTA2 mRNA fold change” value is reported as 1.05. CCNC(=O)c1noc(-c2cc(C(C)C)c(O)cc2O)c1-c1ccc(CN2CCOCC2)cc1 (11.1 µM) was tested, and the “ACTA2 mRNA fold change” value was 1.19. For CNCc1ccc(-c2[nH]c3cc(F)cc4c3c2CCNC4=O)cc1 (33.3333 µM), the “ACTA2 mRNA fold change” value was 0.864. For CCCSc1ccc2[nH]c(NC(=O)OC)nc2c1 [Albendazole] (33.3333 µM), the “ACTA2 mRNA fold change” value was 0.173. For COc1cc2ncn(-c3cc(OCc4ccccc4C(F)(F)F)c(C(N)=O)s3)c2cc1OC (33.3333 µM), the “ACTA2 mRNA fold change” value was 0.333. In the case of C[C@@H](CN1CCC(n2c(=O)[nH]c3cc(Cl)ccc32)CC1)NC(=O)c1ccc2ccccc2c1 (33.3333 µM), the “ACTA2 mRNA fold change” value is reported as 0.045. With COc1cc2nc(N3CCCN(C)CC3)nc(NC3CCN(Cc4ccccc4)CC3)c2cc1OC (3.33333 µM) the “ACTA2 mRNA fold change” value was 0.0176. With O=C(c1ccc(/C=C/c2n[nH]c3ccccc23)cc1)N1CCNCC1 (33.3333 µM) the “ACTA2 mRNA fold change” value was 0.0375. In the case of CN1CCN(C2=Cc3ccccc3Oc3ccc(Cl)cc32)CC1 (33.3333 µM), the “ACTA2 mRNA fold change” value is reported as 0.196. Nc1ccc(C(=O)Nc2cccc(-c3nc(N4CCOCC4)c4oc5ncccc5c4n3)c2)cn1 (6.66667 µM) was tested, and the “ACTA2 mRNA fold change” value was 1.8. For CN1CCC(=C2c3ccccc3C=Cc3ccccc32)CC1 [Cyproheptadine] (33.3333 µM), the “ACTA2 mRNA fold change” value was 0.172. With Cc1ccc(NC(=O)C(C)C)cc1C1CCN(Cc2ccc(Oc3ccc(F)c(F)c3)cc2)CC1 (33.3333 µM) the “ACTA2 mRNA fold change” value was 0.0197. COc1ccc(NS(=O)(=O)c2sc3ccc(Cl)cc3c2C)cc1N1CCNCC1 (33.3333 µM) was tested, and the “ACTA2 mRNA fold change” value was 0.0163. For CNCCCC1c2ccccc2C=Cc2ccccc21 [Protryptyline hydrochloride] (22.2333 µM), the “ACTA2 mRNA fold change” value was 0.577. For CN(C)Cc1c(C(=O)NCCOc2ccc(C(=O)NO)cc2)oc2ccccc12 (33.3333 µM), the “ACTA2 mRNA fold change” value was 0.00935. With CC(C)c1ccc(C(=O)c2cccs2)c(SCCCCCCCCN(C)C)n1 (33.3333 µM) the “ACTA2 mRNA fold change” value was 0.846. In the case of Cc1[nH]c(/C=C2\C(=O)Nc3ccc(S(=O)(=O)N(C)c4cccc(Cl)c4)cc32)c(C)c1C(=O)N1CCN(C)CC1 (33.3333 µM), the “ACTA2 mRNA fold change” value is reported as 0.425. O=C1NC(=O)/C(=C/c2ccc(-c3ccc(F)cc3O)o2)S1 (33.3333 µM) was tested, and the “ACTA2 mRNA fold change” value was 0.0492. For C[C@]12CC[C@H](O)CC1=CC[C@@H]1[C@@H]2CC[C@]2(C)C(n3cnc4ccccc43)=CC[C@@H]12 [Galeterone] (33.3333 µM), the “ACTA2 mRNA fold change” value was 0.0205. C#C[C@]1(O)CC[C@H]2[C@@H]3CCC4=Cc5oncc5C[C@]4(C)[C@H]3CC[C@@]21C [Danazol] (33.3333 µM) was tested, and the “ACTA2 mRNA fold change” value was 0.0332. In the case of CCN(CC)CCNC(=O)c1c(C)[nH]c(/C=C2\C(=O)Nc3ccc(F)cc32)c1C (6.66667 µM), the “ACTA2 mRNA fold change” value is reported as 1.2. For Clc1ccccc1CNCC1CCC(CNCc2ccccc2Cl)CC1 (stereo not given) (33.3333 µM), the “ACTA2 mRNA fold change” value was 0.0214. With Cc1nc2ccc(-n3ncc(C(=O)c4cc5ccccc5[nH]4)c3N)cc2[nH]1 (33.3333 µM) the “ACTA2 mRNA fold change” value was 0.785. For CCCCCCCCCCCCCCCCn1cc[n+](Cc2ccccc2)c1C (11.1 µM), the “ACTA2 mRNA fold change” value was 0.0378. In the case of CCCCCCCCCCCCC/C=C/[C@@H](O)[C@H](CO)N(C)C [N,N-Dimethylsphingosine] (3.33333 µM), the “ACTA2 mRNA fold change” value is reported as 0.651. For Cc1cccc(Nc2nc(-c3ccncc3)cs2)c1 (11.1 µM), the “ACTA2 mRNA fold change” value was 1.07. CCN(CC)CCOc1ccc(Cc2ccccc2)cc1 [DPPE fumarate] (33.3333 µM) was tested, and the “ACTA2 mRNA fold change” value was 0.397. For O=C1NCN(c2ccccc2)C12CCN(CCCC(c1ccc(F)cc1)c1ccc(F)cc1)CC2 [Fluspirilene] (14.0333 µM), the “ACTA2 mRNA fold change” value was 1.03.
